PubChem BioAssay (NCATS)
Where “and” joins values, the source holds several entries; their conditions need not be identical. Identical values can stand only once. Inconclusive results are not listed. Where a structure was tested more than once in an assay, its records may differ in their call. Calls of active or inactive are those of the source. Unless noted, calls follow the shape of the dose curve; as a rule, active = well fitted curve in the direction sought with a large enough effect; inconclusive = small, poorly fitted or top-dose-only effect, or another doubt; inactive = no such curve, though single readings can be large; an effect the other way counts as inactive or inconclusive.

How the values were obtained:
[1] = biological target: Atrial natriuretic peptide receptor 2 (Homo sapiens) (UniProt P20594); assay: Natriuretic polypeptide receptor (hNpr2) antagonism - Pilot subtype selectivity assay (AID 1347050; calls by dose curve; also: potency is read from the fitted curve at half-maximal effect)
Atrial natriuretic peptide receptor 2 (Homo sapiens), sequence (P20594 whole entry, looked up): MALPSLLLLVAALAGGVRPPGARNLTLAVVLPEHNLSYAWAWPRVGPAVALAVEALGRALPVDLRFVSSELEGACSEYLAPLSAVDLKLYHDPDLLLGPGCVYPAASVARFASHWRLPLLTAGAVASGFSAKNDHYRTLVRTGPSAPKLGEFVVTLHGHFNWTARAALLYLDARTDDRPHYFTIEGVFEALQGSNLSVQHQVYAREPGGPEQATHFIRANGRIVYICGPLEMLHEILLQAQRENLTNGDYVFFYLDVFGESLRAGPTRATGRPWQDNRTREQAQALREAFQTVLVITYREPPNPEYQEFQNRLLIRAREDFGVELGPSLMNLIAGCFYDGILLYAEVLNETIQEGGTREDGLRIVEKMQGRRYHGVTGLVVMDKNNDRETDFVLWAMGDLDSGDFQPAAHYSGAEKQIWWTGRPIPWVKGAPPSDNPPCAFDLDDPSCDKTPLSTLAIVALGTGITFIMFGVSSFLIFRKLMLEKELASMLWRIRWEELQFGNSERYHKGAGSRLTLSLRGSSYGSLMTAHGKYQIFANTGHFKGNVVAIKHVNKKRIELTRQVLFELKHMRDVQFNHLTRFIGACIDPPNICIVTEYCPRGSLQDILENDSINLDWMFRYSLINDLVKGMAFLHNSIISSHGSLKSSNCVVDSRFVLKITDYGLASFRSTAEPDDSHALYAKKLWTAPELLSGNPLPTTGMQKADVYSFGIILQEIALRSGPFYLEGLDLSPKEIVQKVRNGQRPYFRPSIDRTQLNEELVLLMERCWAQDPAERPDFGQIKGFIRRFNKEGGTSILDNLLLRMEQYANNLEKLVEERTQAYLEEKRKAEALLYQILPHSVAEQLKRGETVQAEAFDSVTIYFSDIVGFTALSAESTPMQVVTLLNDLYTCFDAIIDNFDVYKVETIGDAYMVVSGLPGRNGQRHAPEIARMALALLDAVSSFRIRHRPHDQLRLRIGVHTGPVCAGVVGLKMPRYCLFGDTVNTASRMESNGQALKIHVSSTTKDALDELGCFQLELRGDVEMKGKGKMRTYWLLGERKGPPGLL
Outline: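 Antagonist mode: compounds (LOPAC1280, seven 1:5 dilutions) added 30 min before 1 nM hNppC stimulation of hNpr2-HEK293 cGMP-sensor cells; luminescence read before and 20 min after agonist at ambient temperature.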

[2] = NS1 protein of Zika virus - qHTS assay to identify small molecule inhibitors in human HEK 293 cells (AID 1347053); also: nearly all actives have a fitted effect of over 55% in size; also: potency is read from the fitted curve at half-maximal effect
Outline: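 Readout was TR-FRET using paired anti-NS1 antibodies after 24 h infection of HEK 293 cells with ZIKV MR766 (MOI = 0.5). Compound preceded virus by 1 h; reduced signal reflects lower NS1 expression.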

[3] = biological target: T1, Tyrosine-protein phosphatase non-receptor type substrate 1 (Homo sapiens) + Leukocyte surface antigen CD47 (Homo sapiens) (UniProt P78324+Q08722); assay: CD47-SIRPalpha protein protein interaction - LANCE assay qHTS validation (AID 1347057; active = well fitted curve in the direction sought with a large enough effect in the signal ratio, with a control signal flat, not every such curve was filed as active; the % refers to the signal ratio; also: series mostly up to about 38 µM)
T1 sequence (P78324 whole entry, looked up, the tested form may be a part): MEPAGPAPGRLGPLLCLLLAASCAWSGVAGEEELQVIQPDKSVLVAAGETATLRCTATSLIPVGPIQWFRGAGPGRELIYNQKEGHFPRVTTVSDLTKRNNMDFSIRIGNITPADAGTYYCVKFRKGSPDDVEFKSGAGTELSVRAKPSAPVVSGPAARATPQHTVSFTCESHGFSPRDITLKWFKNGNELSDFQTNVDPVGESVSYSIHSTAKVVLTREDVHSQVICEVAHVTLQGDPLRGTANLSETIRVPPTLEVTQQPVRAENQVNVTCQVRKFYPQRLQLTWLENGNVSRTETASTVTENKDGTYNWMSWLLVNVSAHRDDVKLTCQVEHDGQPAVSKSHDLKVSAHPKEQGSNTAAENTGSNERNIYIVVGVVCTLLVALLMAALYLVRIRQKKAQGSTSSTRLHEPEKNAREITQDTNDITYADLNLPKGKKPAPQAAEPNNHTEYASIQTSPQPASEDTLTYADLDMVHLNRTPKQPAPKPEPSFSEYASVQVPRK
T1 sequence (Q08722 whole entry, looked up, the tested form may be a part): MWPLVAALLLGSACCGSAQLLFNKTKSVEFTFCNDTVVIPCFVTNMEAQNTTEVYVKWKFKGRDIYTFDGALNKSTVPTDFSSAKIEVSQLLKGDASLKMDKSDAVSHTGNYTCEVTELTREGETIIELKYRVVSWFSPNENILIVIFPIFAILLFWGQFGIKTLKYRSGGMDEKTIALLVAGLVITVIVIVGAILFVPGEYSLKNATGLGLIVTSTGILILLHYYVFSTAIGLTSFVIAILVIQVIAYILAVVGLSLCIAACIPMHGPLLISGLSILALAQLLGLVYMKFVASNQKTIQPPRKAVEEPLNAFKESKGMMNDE
Outline: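 Inhibition of soluble CD47/SIRPalpha ectodomain association by titrated compounds, measured as 665/615 nm time-resolved FRET ratio after sequential 30 min room-temperature incubations.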

[4] = biological target: T1, Tyrosine-protein phosphatase non-receptor type substrate 1 (Homo sapiens) + Leukocyte surface antigen CD47 (Homo sapiens); assay: CD47-SIRPalpha protein protein interaction - HTRF assay qHTS validation (AID 1347058; active = well fitted curve in the direction sought with a large enough effect in the signal ratio, not every such curve was filed as active; the % refers to the signal ratio; also: series mostly up to about 38 µM)
Outline: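 Soluble extracellular domains (6His-CD47, Avi-tag-biotinylated SIRPalpha) in PBS pH 7.4 with 0.05% IGEPAL CA-630. Compounds were preincubated 30 min at RT with CD47 and anti-His-Eu, then SIRPalpha and SAV-XL665 were added. TR-FRET 665/615 ratio.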

[5] = biological target: T1, Tyrosine-protein phosphatase non-receptor type substrate 1 (Homo sapiens) + Leukocyte surface antigen CD47 (Homo sapiens); assay: CD47-SIRPalpha protein protein interaction - Alpha assay qHTS validation (AID 1347059);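 also: bead proximity luminescence from CD47 binding SIRPalpha after compound preincubation with SIRPalpha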
Outline: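 AlphaScreen signal between CD47-His (12.5 nM) and biotin-SIRPalpha (25 nM) soluble extracellular domains, bead-captured via Ni-NTA and streptavidin. Compounds, in 7-point titrations, met SIRPalpha 30 min before CD47; PBS pH 7.4 with 0.05% IGEPAL.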

[6] = qHTS for Inhibitors of the Functional Ribonucleoprotein Complex (vRNP) of Lassa (LASV) Arenavirus: Viability assay - alamar blue signal for LASV Primary Screen (AID 1347083; calls by dose curve; tested in HEK293 reporter line; also: nearly all actives have a fitted effect of over 80% in size; also: potency is read from the fitted curve at half-maximal effect)
[7] = qHTS for Inhibitors of the Functional Ribonucleoprotein Complex (vRNP) of Lymphocytic Choriomeningitis Arenaviruses (LCMV): Viability assay - alamar blue signal for LCMV Primary Screen (AID 1347085; calls by dose curve; tested in HEK293 reporter line; also: nearly all actives have a fitted effect of over 80% in size; also: potency is read from the fitted curve at half-maximal effect)
[8] = qHTS of pediatric cancer cell lines to identify multiple opportunities for drug repurposing: Primary screen for TC32 cells (AID 1347089); also: nearly all actives have a fitted effect of over 60% in size; also: potency is read from the fitted curve at half-maximal effect
Outline: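 Measured quantity: luminescence from CellTiter-Glo, reflecting metabolically active TC32 cells following 48 h of compound. Curves came straight from multi-point titrations, with 8 or 11 points in primary and 11 in confirmatory screening.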

[9] = qHTS for Inhibitors of the Functional Ribonucleoprotein Complex (vRNP) of Lassa (LASV) Arenavirus: LASV Primary Screen - GLuc reporter signal (AID 1347082; calls by dose curve; tested in HEK293 reporter line; also: nearly all actives have a fitted effect of over 60% in size; also: potency is read from the fitted curve at half-maximal effect)
[10] = biological target: Nucleoprotein (Lymphocytic choriomeningitis virus (strain Armstrong)) (UniProt P09992); assay: qHTS for Inhibitors of the Functional Ribonucleoprotein Complex (vRNP) of Lymphocytic Choriomeningitis Arenaviruses (LCMV): LCMV Primary Screen - GLuc reporter signal (AID 1347086; calls by dose curve; also: series mostly up to about 57 µM; nearly all actives have a fitted effect of over 70% in size)
Nucleoprotein (Lymphocytic choriomeningitis virus (strain Armstrong)), sequence (P09992 whole entry, looked up): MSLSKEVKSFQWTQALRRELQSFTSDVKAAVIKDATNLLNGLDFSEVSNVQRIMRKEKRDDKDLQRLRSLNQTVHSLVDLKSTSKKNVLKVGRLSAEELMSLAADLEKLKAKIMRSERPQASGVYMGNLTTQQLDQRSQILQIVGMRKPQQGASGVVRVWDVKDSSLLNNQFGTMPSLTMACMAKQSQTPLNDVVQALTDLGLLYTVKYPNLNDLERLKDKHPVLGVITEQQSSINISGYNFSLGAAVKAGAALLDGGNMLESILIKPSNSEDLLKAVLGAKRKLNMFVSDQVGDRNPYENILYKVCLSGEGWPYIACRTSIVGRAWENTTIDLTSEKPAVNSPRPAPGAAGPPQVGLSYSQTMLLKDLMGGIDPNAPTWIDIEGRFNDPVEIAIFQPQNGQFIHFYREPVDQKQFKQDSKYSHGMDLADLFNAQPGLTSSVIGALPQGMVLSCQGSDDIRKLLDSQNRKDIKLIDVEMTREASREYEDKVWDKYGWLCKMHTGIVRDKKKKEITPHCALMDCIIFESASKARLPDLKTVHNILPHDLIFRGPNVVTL

Measured: Potency

C[C@@H]1O[C@@H](O[C@H]2C[C@@H](O)[C@]3(CO)[C@H]4[C@H](O)C[C@]5(C)[C@@H](C6=CC(=O)OC6)CC[C@]5(O)[C@@H]4CC[C@]3(O)C2)[C@H](O)[C@H](O)[C@H]1O
inactive: [1] | [3] | [4] | [5]
active: [6] 109 nM and 44.7 nM | [7] 122 nM and 89.1 nM | [8] 131 nM and 93.8 nM
13.2 nM (active) and inactive: [2]

CCCN1CCC[C@@H]2Cc3[nH]ncc3C[C@H]21
inactive: all assays above

CCC1(C2=NCCN2)Cc2ccccc2O1 (stereo not given)
inactive: all assays above

c1ccc2c(c1)OCC(C1=NCCN1)O2 (stereo not given)
inactive: [1] | [3] | [4] | [5] | [8]
active: [9] 14.1 µM

Cc1ncc(CNC(=O)N(CCCl)N=O)c(N)n1
not listed: [8]
inactive: all other assays above

CC[C@@H](CO)NC(=O)[C@@H]1C=C2c3cccc4[nH]cc(c34)C[C@H]2N(C)C1
not listed: [3] | [4] | [5]
inactive: all other assays above

O=c1[nH]c2ccccc2n1C1CCN(CCCC(c2ccc(F)cc2)c2ccc(F)cc2)CC1
not listed: [9] | [10]
inactive: all other assays above

N#CC(C#N)=Cc1ccc(O)c(O)c1
not listed: [4] | [8]
inactive: all other assays above

C=C(C)[C@H]1Cc2c(ccc3c2O[C@@H]2COc4cc(OC)c(OC)cc4[C@@H]2C3=O)O1
active: [1] 82.6 nM | [9] 1.09 µM | [6] 2.17 µM and 708 nM | [7] 3.85 µM | [8] 1.67 µM and 4.66 µM
inactive: [2] | [3] | [4]

Nc1ccncc1
inactive: all assays above

OCCOc1ccccc1
inactive: [2] | [9] | [6] | [7] | [10] | [8]

CCCC(C)(COC(N)=O)COC(=O)NC(C)C (stereo not given)
not listed: [3] | [4] | [5]
inactive: all other assays above

O=C(NC(O)C(Cl)(Cl)Cl)NC(O)C(Cl)(Cl)Cl (stereo not given)
inactive: [2] | [9] | [6] | [7] | [10] | [8]

CN1C[C@H](CNC(=O)OCc2ccccc2)C[C@@H]2c3cccc4c3c(cn4C)C[C@H]21
not listed: [4] | [5]
inactive: all other assays above

NN=C(N)N
inactive: all assays above

CC(CCc1ccccc1)NC(C)C(O)c1ccc(O)cc1 (stereo not given)
inactive: all assays above

c1ccc2c(c1)Nc1ccccc1S2
inactive: [2] | [9] | [6] | [7] | [10] | [8]

Oc1ccc(Cl)cc1Cc1ccccc1
inactive: [2] | [9] | [6] | [7] | [10] | [8]

CC(C)(C)CC(C)(C)c1ccc(O)cc1
inactive: [2] | [9] | [6] | [7] | [10] | [8]

C=C1C[C@@H]2[C@H](CC[C@]3(C)C(=O)CC[C@@H]23)[C@@]2(C)C=CC(=O)C=C12
inactive: [2] | [9] | [6] | [7] | [10] | [8]

C[C@]12C/C(=C/O)C(=O)C[C@@H]1CC[C@@H]1[C@@H]2CC[C@@]2(C)[C@H]1CC[C@]2(C)O
inactive: [2] | [9] | [6] | [7] | [10] | [8]

CCC(COC(=O)c1cc(OC)c(OC)c(OC)c1)(c1ccccc1)N(C)C (stereo not given)
inactive: [2] | [9] | [6] | [7] | [10] | [8]

CC1NCCOC1c1ccccc1 (stereo not given)
inactive: [2] | [9] | [6] | [7] | [10] | [8]

CC1=C2C[C@@H]3[C@@H](CC=C4C[C@@H](O)CC[C@@]43C)[C@@H]2CC[C@]12O[C@H]1C[C@H](C)CN[C@H]1[C@H]2C
inactive: [2] | [9] | [6] | [7] | [10] | [8]

O=C1CC[C@@]2(O)[C@H]3Cc4ccc(O)c5c4[C@@]2(CCN3CC2CC2)[C@H]1O5
inactive: [2] | [9] | [6] | [7] | [10] | [8]

C#CCN(C)[C@H](C)Cc1ccccc1
inactive: [2] | [9] | [6] | [7] | [10] | [8]

NCCc1cc(O)c(O)cc1O
inactive: [2] | [9] | [6] | [7] | [10] | [8]

CC(C)(N)Cc1ccc(Cl)cc1
inactive: [2] | [9] | [6] | [7] | [10] | [8]

CCC(C(N)=O)N1CCCC1=O (stereo not given)
inactive: [2] | [9] | [6] | [7] | [10] | [8]

Clc1ccc(COC(Cn2ccnc2)c2ccc(Cl)cc2Cl)cc1 (stereo not given)
inactive: [2] | [9] | [6] | [7] | [10] | [8]

N[C@@H](Cc1ccc(N(CCCl)CCCl)cc1)C(=O)O
inactive: [9] | [6] | [7] | [10]
active: [2] 8.33 µM | [8] 20.8 µM

O=[N+]([O-])c1cc([As](=O)(O)O)ccc1O
inactive: [2] | [9] | [6] | [7] | [10] | [8]

COc1ccc(C(=O)c2c(C)n(CCN3CCOCC3)c3ccccc23)cc1
inactive: [2] | [9] | [6] | [7] | [10] | [8]

CC[N+](CC)(CC)CC
inactive: [2] | [9] | [6] | [7] | [10] | [8]

Clc1ccc(CCC(Cn2ccnc2)Sc2c(Cl)cccc2Cl)cc1 (stereo not given)
inactive: [9] | [6] | [7] | [10] | [8]
active: [2] 14.8 µM

Oc1cccc2cccnc12
14.1 µM (active) and inactive: [2]
inactive: [9] | [6] | [7] | [10] | [8]

Clc1cccc(N2CCNCC2)c1
inactive: [2] | [9] | [6] | [7] | [10] | [8]

CC(C)=CC1C(C(=O)OCc2cccc(Oc3ccccc3)c2)C1(C)C (stereo not given)
inactive: [2] | [9] | [6] | [7] | [10] | [8]

Cc1cc(SCc2sc(-c3ccc(C(F)(F)F)c(F)c3)nc2C)ccc1OCC(=O)O
inactive: [2] | [9] | [6] | [7] | [10] | [8]

COC[C@@H](NC(C)=O)C(=O)NCc1ccccc1
inactive: [2] | [9] | [6] | [7] | [10] | [8]

CC(C)(C)NCC(O)c1cc(Cl)c(N)c(Cl)c1 (stereo not given)
inactive: [2] | [9] | [6] | [7] | [10] | [8]

CN1C(=S)CN=C(c2ccccc2)c2cc(Cl)ccc21
inactive: [2] | [9] | [6] | [7] | [10] | [8]

Cc1ccc(-c2nc3ccc(C)cn3c2CC(=O)N(C)C)cc1
inactive: [2] | [9] | [6] | [7] | [10] | [8]

CCN(CC)CCOC(=O)C(O)(c1ccccc1)c1ccccc1
inactive: [2] | [9] | [6] | [7] | [10] | [8]

O=C(O)c1ccc2[nH]cc(CCCCN3CC=C(c4ccccc4)CC3)c2c1
inactive: [2] | [9] | [6] | [7] | [10] | [8]

NP(N)(=O)NC(=O)c1ccc(F)cc1
inactive: [2] | [9] | [6] | [7] | [10] | [8]

COC1(CS(=O)c2ccccc2)CCN(CCc2c[nH]c3ccc(F)cc23)CC1 (stereo not given)
inactive: [2] | [9] | [6] | [7] | [10] | [8]

COc1ccc(C(CN(C)C)C2(O)CCCCC2)cc1 (stereo not given)
inactive: [2] | [9] | [6] | [7] | [10] | [8]

Oc1ccccc1-c1ccccc1
inactive: [2] | [9] | [6] | [7] | [10] | [8]

FC(F)(F)c1cccc(C2=CCN(CCc3ccc4ccccc4c3)CC2)c1
inactive: [2] | [9] | [6] | [7] | [10] | [8]

CC1OC(C)OC(C)O1 (stereo not given)
inactive: [2] | [9] | [6] | [7] | [10] | [8]

Cc1ccc2c(c1)C1CN(C)CCC1N2 (stereo not given)
inactive: [2] | [9] | [6] | [7] | [10] | [8]

O=P1(NCCCl)OCCCN1CCCl (stereo not given)
inactive: [2] | [9] | [6] | [7] | [10] | [8]

N[C@@H]1C[C@H]1c1ccccc1
inactive: [2] | [9] | [6] | [7] | [10] | [8]

CNC(=O)c1ccc(N2C(=S)N(c3ccc(C#N)c(C(F)(F)F)c3)C(=O)C23CCC3)cc1F
inactive: [2] | [9] | [6] | [7] | [8]

CN(C)CCc1ccc(O)cc1
inactive: [2] | [9] | [6] | [7] | [10] | [8]

Cn1cc(C2=C(c3cn(C4CCN(Cc5ccccn5)CC4)c4ccccc34)C(=O)NC2=O)c2ccccc21
inactive: [2] | [9] | [8]

CCC(C)(C)C(=O)O[C@H]1C[C@@H](C)C=C2C=C[C@H](C)[C@H](CC[C@@H]3C[C@@H](O)CC(=O)O3)[C@H]21
inactive: [9]

COC(=O)C1=C(C)NC(C)=C(C(=O)OC(C)C)C1c1cccc2nonc12 (stereo not given)
inactive: [9]
